This passage reports cross-linked residues results from paper doi:10.1101/2025.02.07.636106.

Among the targets are CLTC (UniProt Q00610); CHMP5 (UniProt Q9NZZ3); DDX23 (UniProt Q9BUQ8).
Holding throughout (assay): cross-linking mass spectrometry
A further experiment concerns the target CHTOP (UniProt Q9Y3Y2). Particulars: DSSO.
For a further experiment, the target named is CHP1 (UniProt Q99653). Particulars: DSSO.
Another experiment addresses CD59 (UniProt P13987). Particulars: DSSO.
In another experiment the target is EEA1 (UniProt Q15075). The following applies: DMTMM.
The next experiment concerns the target PLBD2 (UniProt Q8NHP8). Particulars: DSSO.
For the next experiment, the target named is PPT1 (UniProt P50897). The following applies: DSSO.
Another experiment addresses RAB7A (UniProt P51149). Particulars: DMTMM.
Another experiment concerns the target BORCS6 (UniProt Q96GS4). Particulars: DSSO.
Another experiment deals with CCDC93 (UniProt Q567U6). The following applies: DSSO.
For the next experiment, the target named is CENPI (UniProt Q92674). The following applies: DSSO.
For a further experiment, the target named is CHMP4B (UniProt Q9H444). The following applies: DSSO.
The target of another experiment is BLOC1S2 (UniProt Q6QNY1). Particulars: DSSO.
For the next experiment, the target named is ATP6V1F (UniProt Q16864). Particulars: DHSO.
The target in the next experiment is CCDC40 (UniProt Q4G0X9). Particulars: DMTMM.
The next experiment has as its target CCT2 (UniProt P78371). Particulars: DSSO.
The target in a further experiment is CCT8 (UniProt P50990). Particulars: DSSO.
For another experiment, the target named is CNPY2 (UniProt Q9Y2B0). Particulars: DSSO.
The next experiment addresses BCAP31 (UniProt P51572). The following applies: DSSO.
A further experiment concerns the target BNC1 (UniProt Q01954). Particulars: DSSO.
The target of another experiment is CC2D1A (UniProt Q6P1N0). Particulars: DMTMM.
The next experiment has as its target EPS15L1 (UniProt Q9UBC2). Particulars: DMTMM.
A further experiment has as its target CEP250 (UniProt Q9BV73). The following applies: DSSO.
The target of another experiment is CCT3 (UniProt P49368). Particulars: DMTMM.
The target of another experiment is CPVL (UniProt Q9H3G5). Particulars: DSSO.
The target in another experiment is PHF5A (UniProt Q7RTV0). Particulars: DSSO.
The next experiment deals with SF3B6 (UniProt Q9Y3B4). The following applies: DSSO.
The next experiment concerns the target LIPA (UniProt P38571). The following applies: DMTMM.
In a further experiment the target is CRCP (UniProt O75575). The following applies: DSSO.
Another experiment concerns the target POLR2H (UniProt P52434). Particulars: DSSO.
The target in the next experiment is POLR3K (UniProt Q9Y2Y1). The following applies: DSSO.
The next experiment concerns the target CWC15 (UniProt Q9P013). The following applies: DSSO.
Another experiment concerns the target DCTN2 (UniProt Q13561). The following applies: DSSO.
Another experiment concerns the target DEF8 (UniProt Q6ZN54). Particulars: DSSO.
The target in the next experiment is DHCR7 (UniProt Q9UBM7). Particulars: DSSO.
For another experiment, the target named is LCLAT1 (UniProt Q6UWP7). The following applies: DSSO.
Another experiment deals with RPN1 (UniProt P04843). Particulars: DSSO.
Another experiment has as its target DNAAF1 (UniProt Q8NEP3). Particulars: DMTMM.

Sequence of PGRMC1, O00264 (O00264 whole entry): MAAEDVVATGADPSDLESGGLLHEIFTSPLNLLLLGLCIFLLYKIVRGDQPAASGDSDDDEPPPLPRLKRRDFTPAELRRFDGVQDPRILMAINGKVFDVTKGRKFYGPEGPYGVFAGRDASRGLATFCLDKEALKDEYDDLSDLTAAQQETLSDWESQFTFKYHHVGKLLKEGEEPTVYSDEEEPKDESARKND
Sequence of SF3B1, O75533 (O75533 whole entry): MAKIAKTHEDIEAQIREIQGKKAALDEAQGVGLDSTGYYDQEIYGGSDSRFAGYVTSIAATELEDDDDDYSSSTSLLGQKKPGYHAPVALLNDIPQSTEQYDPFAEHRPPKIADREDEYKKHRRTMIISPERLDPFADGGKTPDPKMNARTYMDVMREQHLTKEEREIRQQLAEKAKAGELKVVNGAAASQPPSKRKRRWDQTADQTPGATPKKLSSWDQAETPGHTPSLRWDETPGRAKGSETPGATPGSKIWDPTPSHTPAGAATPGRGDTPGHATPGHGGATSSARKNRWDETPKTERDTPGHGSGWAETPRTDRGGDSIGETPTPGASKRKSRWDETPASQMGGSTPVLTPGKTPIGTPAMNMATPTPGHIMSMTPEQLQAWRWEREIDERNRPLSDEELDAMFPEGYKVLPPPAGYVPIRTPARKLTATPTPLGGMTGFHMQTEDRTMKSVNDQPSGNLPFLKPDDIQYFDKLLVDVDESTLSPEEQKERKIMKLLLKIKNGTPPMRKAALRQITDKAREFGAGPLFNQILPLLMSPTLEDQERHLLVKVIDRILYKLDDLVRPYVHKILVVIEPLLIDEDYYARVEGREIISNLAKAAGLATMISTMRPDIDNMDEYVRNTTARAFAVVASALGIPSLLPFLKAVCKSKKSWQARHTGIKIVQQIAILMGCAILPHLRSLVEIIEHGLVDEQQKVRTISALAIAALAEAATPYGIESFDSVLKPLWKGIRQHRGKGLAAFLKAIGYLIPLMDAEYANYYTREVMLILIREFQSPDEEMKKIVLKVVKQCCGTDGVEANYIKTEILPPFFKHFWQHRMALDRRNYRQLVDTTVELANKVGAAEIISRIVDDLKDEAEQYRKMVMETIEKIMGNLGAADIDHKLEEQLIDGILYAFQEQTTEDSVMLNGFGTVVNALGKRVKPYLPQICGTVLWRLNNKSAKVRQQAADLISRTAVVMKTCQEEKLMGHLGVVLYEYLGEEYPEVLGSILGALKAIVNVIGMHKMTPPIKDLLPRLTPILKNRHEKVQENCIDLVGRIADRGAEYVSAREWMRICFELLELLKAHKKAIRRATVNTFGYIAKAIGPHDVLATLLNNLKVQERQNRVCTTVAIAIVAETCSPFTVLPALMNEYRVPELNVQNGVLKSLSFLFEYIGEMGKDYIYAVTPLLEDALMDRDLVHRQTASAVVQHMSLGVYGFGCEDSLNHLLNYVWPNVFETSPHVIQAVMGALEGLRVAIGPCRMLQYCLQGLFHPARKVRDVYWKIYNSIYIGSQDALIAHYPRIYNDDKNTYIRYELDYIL
Sequence of DDX23 (Q9BUQ8 whole entry): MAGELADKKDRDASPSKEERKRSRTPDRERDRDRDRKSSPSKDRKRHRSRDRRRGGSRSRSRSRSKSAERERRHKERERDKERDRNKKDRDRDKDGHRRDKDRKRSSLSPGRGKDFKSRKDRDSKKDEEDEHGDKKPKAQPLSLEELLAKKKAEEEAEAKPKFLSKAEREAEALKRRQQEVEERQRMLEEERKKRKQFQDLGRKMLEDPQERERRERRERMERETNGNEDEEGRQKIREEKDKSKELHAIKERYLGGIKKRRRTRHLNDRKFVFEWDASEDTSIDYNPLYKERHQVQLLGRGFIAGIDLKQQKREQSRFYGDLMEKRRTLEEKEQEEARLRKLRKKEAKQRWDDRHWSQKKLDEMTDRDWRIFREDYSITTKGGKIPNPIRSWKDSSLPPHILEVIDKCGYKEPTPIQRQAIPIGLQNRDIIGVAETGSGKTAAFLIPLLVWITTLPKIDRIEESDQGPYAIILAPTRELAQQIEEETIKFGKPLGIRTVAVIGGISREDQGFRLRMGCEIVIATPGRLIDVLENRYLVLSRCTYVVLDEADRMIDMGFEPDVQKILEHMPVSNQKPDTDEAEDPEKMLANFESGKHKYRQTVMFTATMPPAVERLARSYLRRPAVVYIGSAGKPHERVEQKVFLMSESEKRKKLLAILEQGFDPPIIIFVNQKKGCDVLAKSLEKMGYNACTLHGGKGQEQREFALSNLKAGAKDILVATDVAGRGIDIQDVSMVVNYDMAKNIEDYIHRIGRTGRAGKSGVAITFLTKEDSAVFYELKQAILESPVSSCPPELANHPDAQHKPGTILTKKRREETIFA
Sequence of CLTC (Q00610 whole entry): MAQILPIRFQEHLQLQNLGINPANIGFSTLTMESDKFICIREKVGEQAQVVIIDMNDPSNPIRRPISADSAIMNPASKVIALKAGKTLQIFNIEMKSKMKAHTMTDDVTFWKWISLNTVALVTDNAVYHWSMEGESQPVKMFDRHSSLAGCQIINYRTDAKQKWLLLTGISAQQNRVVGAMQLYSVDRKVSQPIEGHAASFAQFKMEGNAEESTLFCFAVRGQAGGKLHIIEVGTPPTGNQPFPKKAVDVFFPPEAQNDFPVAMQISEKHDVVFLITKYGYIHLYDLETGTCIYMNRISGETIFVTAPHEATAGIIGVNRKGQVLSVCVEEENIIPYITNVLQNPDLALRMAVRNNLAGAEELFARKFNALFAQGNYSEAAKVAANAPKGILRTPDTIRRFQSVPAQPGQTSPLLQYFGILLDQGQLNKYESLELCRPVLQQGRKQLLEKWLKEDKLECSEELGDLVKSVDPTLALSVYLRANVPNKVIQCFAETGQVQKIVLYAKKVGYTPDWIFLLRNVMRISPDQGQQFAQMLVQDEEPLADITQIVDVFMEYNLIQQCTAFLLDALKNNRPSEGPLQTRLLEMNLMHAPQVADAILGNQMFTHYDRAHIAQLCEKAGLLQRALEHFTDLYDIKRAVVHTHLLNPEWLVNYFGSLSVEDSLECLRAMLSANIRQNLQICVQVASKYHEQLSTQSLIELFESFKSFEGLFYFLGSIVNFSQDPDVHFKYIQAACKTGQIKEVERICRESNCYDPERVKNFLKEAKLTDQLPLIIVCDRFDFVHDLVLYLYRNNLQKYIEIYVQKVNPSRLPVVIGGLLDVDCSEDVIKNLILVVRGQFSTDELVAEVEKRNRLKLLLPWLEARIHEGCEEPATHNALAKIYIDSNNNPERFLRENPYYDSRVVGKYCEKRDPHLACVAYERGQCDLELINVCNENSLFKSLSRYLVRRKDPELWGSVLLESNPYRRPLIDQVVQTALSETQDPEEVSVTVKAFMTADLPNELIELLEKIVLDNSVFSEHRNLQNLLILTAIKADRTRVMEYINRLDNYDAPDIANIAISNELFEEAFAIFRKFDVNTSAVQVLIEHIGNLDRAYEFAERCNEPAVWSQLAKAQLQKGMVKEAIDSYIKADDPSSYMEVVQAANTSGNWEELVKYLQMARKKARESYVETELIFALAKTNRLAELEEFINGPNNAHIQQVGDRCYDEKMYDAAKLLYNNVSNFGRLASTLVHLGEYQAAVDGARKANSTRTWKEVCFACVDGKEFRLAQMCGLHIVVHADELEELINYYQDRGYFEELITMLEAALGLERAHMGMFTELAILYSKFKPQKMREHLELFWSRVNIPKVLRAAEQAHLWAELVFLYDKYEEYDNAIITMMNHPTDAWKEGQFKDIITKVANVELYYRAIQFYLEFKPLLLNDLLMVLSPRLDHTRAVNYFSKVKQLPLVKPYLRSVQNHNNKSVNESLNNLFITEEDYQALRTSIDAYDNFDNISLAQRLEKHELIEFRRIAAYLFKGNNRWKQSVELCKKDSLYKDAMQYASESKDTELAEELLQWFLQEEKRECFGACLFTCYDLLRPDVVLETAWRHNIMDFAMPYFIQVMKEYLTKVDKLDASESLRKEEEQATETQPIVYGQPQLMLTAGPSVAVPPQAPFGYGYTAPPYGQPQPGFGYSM
Sequence of AP2A1, O95782 (O95782 whole entry): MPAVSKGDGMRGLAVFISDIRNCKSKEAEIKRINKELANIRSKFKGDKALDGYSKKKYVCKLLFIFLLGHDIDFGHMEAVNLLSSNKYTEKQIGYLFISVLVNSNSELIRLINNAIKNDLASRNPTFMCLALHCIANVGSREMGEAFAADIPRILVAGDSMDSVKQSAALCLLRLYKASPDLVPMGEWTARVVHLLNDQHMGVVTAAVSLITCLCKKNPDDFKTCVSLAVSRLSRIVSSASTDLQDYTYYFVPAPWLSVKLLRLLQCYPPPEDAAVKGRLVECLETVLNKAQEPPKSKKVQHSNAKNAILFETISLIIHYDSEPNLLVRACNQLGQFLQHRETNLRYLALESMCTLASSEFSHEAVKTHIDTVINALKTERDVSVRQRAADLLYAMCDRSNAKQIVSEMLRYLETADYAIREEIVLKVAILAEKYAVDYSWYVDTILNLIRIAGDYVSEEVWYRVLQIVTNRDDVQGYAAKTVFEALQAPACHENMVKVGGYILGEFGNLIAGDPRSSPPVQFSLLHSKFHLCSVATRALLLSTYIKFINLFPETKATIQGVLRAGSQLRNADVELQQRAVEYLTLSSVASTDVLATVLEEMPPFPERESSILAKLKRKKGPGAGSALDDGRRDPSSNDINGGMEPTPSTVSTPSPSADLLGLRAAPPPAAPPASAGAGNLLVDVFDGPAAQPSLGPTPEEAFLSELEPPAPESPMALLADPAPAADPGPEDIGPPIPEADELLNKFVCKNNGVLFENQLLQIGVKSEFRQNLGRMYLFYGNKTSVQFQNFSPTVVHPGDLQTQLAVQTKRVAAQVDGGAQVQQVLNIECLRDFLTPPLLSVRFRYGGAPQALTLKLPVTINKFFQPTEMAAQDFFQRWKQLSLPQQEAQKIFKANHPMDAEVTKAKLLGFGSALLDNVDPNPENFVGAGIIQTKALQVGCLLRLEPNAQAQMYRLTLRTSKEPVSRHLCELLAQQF
Sequence of ATP6V1F (Q16864 whole entry): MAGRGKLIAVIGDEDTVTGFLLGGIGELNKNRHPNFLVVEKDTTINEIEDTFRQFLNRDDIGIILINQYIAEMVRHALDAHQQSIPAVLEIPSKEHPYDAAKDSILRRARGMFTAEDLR

As to DDX39B, Q13838, the cross-linked residues entry with CHTOP is listed as “K188 - K226”. Consider GPAT4, Q86UL3, for which the cross-linked residues entry with CHP1 is listed as “K426 - K40”. Regarding IGF2R, P11717, the cross-linked residues result with CD59 is on record as “K170 - K90”; with CLTC (DSSO) it was “K2470 - K245”; in the experiment with EEA1, “K2470 - E1329”; with PLBD2, “K1030 - K367”; with PPT1, “K1104 - K253”; with RAB7A, “K2470 - D104”.

In the case of CLTA, P09496, in the experiment with CLTC (DSSO), the cross-linked residues result is “K156 - K1264”.

For BLOC1S2, Q6QNY1, in the experiment with BORCS6, the cross-linked residues entry is reported as “K92 - K224”. As for RPL7A, P62424, in the experiment with CCDC93, the cross-linked residues entry is listed as “K245 - K625”.

With PDCD6IP, Q8WUM4, the cross-linked residues entry is given as “K285 - K618” with CENPI and “K215 - K207” in the experiment with CHMP4B.

On to SNAPIN, O95295, for which the cross-linked residues entry with BLOC1S2 is given as “K73 - K92”. In the case of ATP6V1A, P38606, the cross-linked residues result with ATP6V1F was “D562 - E49”. Take PTPRF, P10586: the cross-linked residues result in the experiment with CCDC40 was “E195 - K1058”. As to PLXNC1, O60486, in the experiment with CLTC (DSSO), the cross-linked residues result is reported as “K1347 - K1612”. As to TCP1, P17987, the cross-linked residues entry with CCT2 is given as “K126 - K46”; with CCT8, “K494 - K466”.

Regarding HSP90B1, P14625, in the experiment with CNPY2, the cross-linked residues entry is given as “K161 - K49”. For EEF1D, P29692, the cross-linked residues result with BCAP31 was “K107 - K199”. NCL, P19338: the cross-linked residues entry is “K348 - K545” in the experiment with BNC1 and “E361 - K732” with CC2D1A. As for AP2A1, O95782, the cross-linked residues entry is on record as “K403 - K189” in the experiment with CLTC (DSSO) and “K880 - E706” with EPS15L1.

CHMP4B, Q9H444: the cross-linked residues entry with CHMP5 (DHSO) is reported as “E90 - E41”; with CHMP5 (DSSO), “K14 - K114”. As to BRCA2, P51587, the cross-linked residues result in the experiment with CLTC (DMTMM) is on record as “E2070 - K367”. On to CROCC, Q5TZA2, for which the cross-linked residues entry with CEP250 is given as “K1333 - K660”.

Consider CCT6A, P40227, for which, in the experiment with CCT3, the cross-linked residues result is on record as “K530 - E69”. Consider GPAT3, Q53EU6, for which, in the experiment with CHP1, the cross-linked residues result is reported as “K81 - K188”. In the case of SF3B1, O75533, the cross-linked residues result in the experiment with CPVL was “K163 - K423”; with PHF5A, “K554 - K13”; with SF3B6 it was “K214 - K7”. Consider CTSD, P07339, for which the figures for the cross-linked residues entry with CPVL and with LIPA were “K127 - K423” and “D238 - K304”, respectively. POLR3A, O14802: the results for the cross-linked residues result with CRCP, with POLR2H and in the experiment with POLR3K were “K398 - K34”, “K590 - K146” and “K1224 - K96”, respectively. Regarding SNW1, Q13573, the cross-linked residues entry with CWC15 was “K153 - K18”. For the substance PLRG1, O43660, in the experiment with CWC15, the cross-linked residues result was “K363 - K18”. As for ACTR1A, P61163, the cross-linked residues entry with DCTN2 is recorded as “K361 - K119”. As to EFTUD2, Q15029, the cross-linked residues entry with DDX23 (DMTMM) was “D860 - K196”; with DDX23 (DSSO) it was “K244 - K196”. Consider SNRNP200, O75643, for which the cross-linked residues result in the experiment with DDX23 (DSSO) is listed as “K14 - K251”.

Consider WDR45B, Q5MNZ6, for which the cross-linked residues entry with DEF8 is given as “K42 - K180”. On to SACM1L, Q9NTJ5, for which the cross-linked residues result with DHCR7 is “K10 - K13”. PGRMC1, O00264: the cross-linked residues result is recorded as “K102 - K13” in the experiment with DHCR7, “K105 - K221” in the experiment with LCLAT1 and “K105 - K524” with RPN1.

In the case of MSL1, Q68DK7, the cross-linked residues entry with DNAAF1 is reported as “K509 - E532”.
